Results taken from paper PMC4336329 (PLoS ONE, 2015).
Out of some 310,000 compounds screened, about 14,000 (4.5%) showed an effect of 50% or more. Effects have a minus sign here. The list comes from a sample in which strong results are over-represented; it also holds similar structures and randomly drawn compounds.

Biological target: human ether-à-go-go-related gene (hERG) potassium channel (human, UniProt Q12809)
Assay: primary screen, population patch clamp on CHO cells stably expressing hERG; higher = less effect of the substance
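Further: peak tail current of the secondary pulse compared with the same well before compound.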

Chain of human ether-à-go-go-related gene (hERG) potassium channel (Q12809 whole entry, looked up): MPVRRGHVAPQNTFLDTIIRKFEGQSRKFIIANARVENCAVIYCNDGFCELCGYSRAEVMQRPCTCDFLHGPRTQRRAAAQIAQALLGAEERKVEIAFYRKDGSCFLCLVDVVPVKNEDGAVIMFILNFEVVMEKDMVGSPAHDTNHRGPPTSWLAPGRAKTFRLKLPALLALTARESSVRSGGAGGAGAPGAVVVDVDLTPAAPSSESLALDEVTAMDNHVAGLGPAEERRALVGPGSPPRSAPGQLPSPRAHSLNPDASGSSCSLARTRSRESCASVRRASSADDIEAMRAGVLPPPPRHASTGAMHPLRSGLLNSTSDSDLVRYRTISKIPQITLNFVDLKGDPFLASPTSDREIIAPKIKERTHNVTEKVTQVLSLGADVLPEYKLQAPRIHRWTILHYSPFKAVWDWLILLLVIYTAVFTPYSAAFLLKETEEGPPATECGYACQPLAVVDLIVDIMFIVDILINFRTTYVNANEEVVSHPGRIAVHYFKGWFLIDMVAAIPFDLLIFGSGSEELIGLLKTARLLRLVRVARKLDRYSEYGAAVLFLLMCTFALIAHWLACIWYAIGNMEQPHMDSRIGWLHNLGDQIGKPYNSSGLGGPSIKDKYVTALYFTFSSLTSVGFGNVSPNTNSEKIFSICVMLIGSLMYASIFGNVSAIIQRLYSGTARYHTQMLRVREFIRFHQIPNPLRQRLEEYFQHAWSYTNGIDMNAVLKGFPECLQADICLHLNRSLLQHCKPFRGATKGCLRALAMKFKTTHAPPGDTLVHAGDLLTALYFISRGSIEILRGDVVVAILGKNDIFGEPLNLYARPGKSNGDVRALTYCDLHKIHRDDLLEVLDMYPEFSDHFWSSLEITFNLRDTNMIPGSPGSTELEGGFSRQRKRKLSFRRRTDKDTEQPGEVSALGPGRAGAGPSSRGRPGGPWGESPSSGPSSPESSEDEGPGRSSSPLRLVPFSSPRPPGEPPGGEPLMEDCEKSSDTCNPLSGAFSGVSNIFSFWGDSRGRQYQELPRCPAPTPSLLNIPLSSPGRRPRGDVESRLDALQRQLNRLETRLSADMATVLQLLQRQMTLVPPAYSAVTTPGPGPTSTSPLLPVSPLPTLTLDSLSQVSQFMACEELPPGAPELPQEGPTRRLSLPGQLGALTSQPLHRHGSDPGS

| SMILES | hERG current change (%, negative = inhibition) at 10uM |
| --- | --- |
| COc1cc(C2C(C#N)=C(N)Oc3c2c(-c2ccccc2)nn3-c2ccccc2)cc(OC)c1OC (stereo not drawn) | -65% |
| CCC(C)(C)c1ccc(OCCCC[n+]2ccc(C)cc2)c(C(C)(C)CC)c1.[Br-] | -75.7% |
| COc1ccc(-c2csc(-c3cccnc3)n2)cc1C | -3.79% |
| S=c1[nH]nc(COc2ccccc2)n1/N=C/c1ccc(Br)s1 | -18.8% |
| N/C(Cc1ccc(Cl)cc1)=N\OC(=O)Cc1ccc([N+](=O)[O-])cc1 | -4.32% |
| COc1ccc(CN2CCC(C(=O)c3cccc(Cl)c3)CC2)cc1 | -78.7% |
| Cc1cccc(OCC(=O)NCc2cc(C)nc3ccccc23)c1 | -9.05% |
| Oc1cccc(Nc2ncnc3ccccc23)c1 | 3.18% |
| CCc1ccc(NC(=S)NC2CCN(Cc3ccccc3)CC2)cc1 | -36.9% |
| Cc1csc(NC(=O)C2CCN(S(=O)(=O)c3ccc4c(c3)oc(=O)n4C)CC2)n1 | -11.5% |
| CCCCc1cc(=O)oc2cc(C)cc(OC(C)C(=O)NCc3ccncc3)c12 (stereo not drawn) | -36% |
| O=C1c2ccccc2C(=O)N1CCSc1nnc(-c2ccco2)n1Cc1ccccc1 | -72.8% |
| O=c1[nH]c(O)c(N=Nc2ccc3c(c2)OCCO3)c(=O)[nH]1 | 14.2% |
| Cc1cc(NC(=O)c2noc3c2CCc2ccccc2-3)no1 | 11% |
| O=C(CN1CCN(C(=O)c2ccco2)CC1)NCc1ccc(Cl)cc1 | -64.4% |
| C=CCn1c(O)c(C(C)=NCCc2ccccc2)c(=O)[nH]c1=O | -14.7% |
| O=C(C(=O)N1CCCc2ccccc21)c1c[nH]c2ccccc12 | 4.5% |
| Cc1ccc(-c2[nH]nc3c2C(c2ccsc2)C(C#N)=C(N)O3)cc1 (stereo not drawn) | -18.9% |
| COc1ccc(OC)c(CN2CCC(CO)(CCOc3ccccc3)CC2)c1 | -76.2% |
| c1ccc(CCNc2nc(-c3ccncc3)nc3ccccc23)cc1 | 3.71% |
| CCOc1ccc(C(=O)Nc2ccc(CN3CCOCC3)cc2)cc1Br | -46.6% |
| COC(=O)c1oc2ccc(Br)cc2c1NC(=O)CN1CCN(C)CC1 | -62.3% |
| O=C(CN1CCCCCC1)Nc1ccccc1.O=C(O)C(=O)O | 10.8% |
| CS(=O)(=O)N1CCC(C(=O)c2cccc(Cl)c2)CC1 | -0.907% |
| COc1ccc(S(=O)(=O)N(CC(=O)NCc2ccncc2)c2ccc(C)cc2)cc1OC | -6.77% |
| CCOC(=O)Cn1c(=O)n(Cc2ccco2)c(=O)c2ccc(C(=O)NCCc3ccccc3)cc21 | -53.2% |
| Cc1cc(C)cc(N2CCCC2=O)c1 | 16.3% |

| SMILES | hERG current change (%, negative = inhibition) at 10uM |
| --- | --- |
| Cc1ccc(-c2nc(CN(C)C)cc(CN(C)C)c2O)cc1.Cl | -14.6% |
| CN(C)CCCO/N=C(\c1ccccc1)c1ccncc1.O=C([O-])C(=O)[O-] | 5.25% |
| CCOc1cc(/C=N/NC(=O)c2ccc(N(C)S(=O)(=O)c3ccccc3)cc2)ccc1OC | -33% |
| O=C(Nc1ccnn1C1CCN(Cc2ccc(O)c(Cl)c2)CC1)C1CCCC1 | -33% |
| Cc1ccc(-n2cc(CN3CCNC(=O)CC3)c(-c3ccc(F)cc3)n2)cc1 | -35.4% |
| Nc1ccc(C(=O)Nc2ccccc2C(=O)O)cc1 | 10.2% |
| CC(Oc1ccccc1)C(=O)NNS(=O)(=O)c1ccc([N+](=O)[O-])cc1 (stereo not drawn) | 13.4% |
| COc1ccccc1N1CCN(C(=O)c2cc3c(=O)n4ccccc4nc3s2)CC1.Cl | -53.2% |
| O=c1c2ccccc2nc(-c2ccccc2)n1Cc1ccco1 | -30.5% |
| COc1cc(-c2nc3sc(C)c(C)c3c(=O)o2)cc(OC)c1OC | 19% |
| COc1ccccc1C1=NCc2nnc(CSC)n2-c2ccc(Cl)cc21 | -19.1% |
| CCCc1cc(=O)n2[nH]c(-c3ccc(C)cc3)cc2n1 | -0.208% |
| C=CCc1ccc(OCCCCNC(C)CC)c(OC)c1.O=C(O)C(=O)O (stereo not drawn) | -39.3% |
| Cc1ccc(C(=O)N/C(N)=N/c2nc3ccccc3o2)cc1 | -2.82% |
| CCO[C@H]1c2c(ccc3ccc(=O)oc23)OC(C)(C)[C@@H]1O | 20.9% |
| O=C(CSc1nnc(Cc2cc(=O)[nH]c(=O)[nH]2)n1-c1ccc(Cl)cc1)NC1CCCC1 | 10.7% |
| Cc1ccc(S(=O)(=O)N2[C@@H](c3cccc(Cl)c3)C(C(=O)O)=CC[C@H]2c2cccc(Cl)c2)cc1 | 3.05% |
| COc1ccccc1-n1nnnc1SCC(=O)NCC1(N2CCOCC2)CCCCC1 | -39.8% |
| COc1ccccc1NC(=O)Nc1nn(C)c2cccc(OC)c12 | 2.03% |
| O=C(c1cccs1)N1CCN(CCc2ccccc2)CC1 | -48.6% |
| CC1(CCC#N)N=C(SCCC#N)N(c2ccccc2)C1=O (stereo not drawn) | 2.7% |
| CCCCCCCN1CCN=C1Nc1ccccc1 | -58% |
| Cc1onc(-c2ccccc2Cl)c1C(=O)N1CCN(c2ncccn2)CC1 | 2.45% |
| CCOC(=O)c1cc(-c2ccc(C)cc2)n(CCC(=O)NCCCOC)c1C | -11.5% |
| O=C(C1=C[C@H](c2csc3ccccc23)C[C@H](OCc2ccc(CO)cc2)O1)N1CCOCC1 | -59.2% |
| Cc1ccc(NC(=O)Cn2ccsc2=N)c([N+](=O)[O-])c1.Cl | 35.1% |
| CCCn1c(N)c(C(=O)CN(C)CC(=O)Nc2cccc(F)c2)c(=O)[nH]c1=O | -75.1% |
